Screens as filed in PubChem BioAssay.
The list is not random: actives were taken first. Their share in the collection is about 27%.
CYP2C9 act: CYP2C9 (human) activation; recombinant CYP2C9, luciferin-H conversion, luminescence; stronger effect = higher value; factor 1 = untreated enzyme, 0 = blocked; activation factor at 5 µM; hit rate 1.4% among 96,000; AID 1024;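 active = activation factor of 2 or more for CYP2C9 at a 5 µM dose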;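 note: 0 = sulfaphenazole-blocked wells and 1 = vehicle-only wells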
CYP2C19 inh: human CYP2C19 inhibition; P33261; inhibition, % at 5 µM; hit rate 21% among 96,000; CYP2C19 Supersomes, luciferin-H EGE luminescence, 30 min;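 active = CYP2C19 inhibition above a set limit at 5 µM in the primary screen, cut at about 50% in these data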;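 note: plate controls were negative control wells for no effect and 2.5 mM tranylcypromine positive control for full effect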
CYP2C19 act: activators of human cytochrome P450 2C19. 96,000 tested, under 10 active. P33261. AID 1025. activation factor at 5 µM. recombinant CYP2C19, luciferin-H EGE luminescence; stronger effect = higher value; 0 = fully inhibited enzyme, 1 = untreated enzyme;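 active = activation factor of at least 2 at 5 µM in the primary screen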;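 note: 0 = wells with 2.5 mM tranylcypromine and 1 = vehicle-only wells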
CYP2C9 inhib: blocks human cytochrome P450 2C9 | inhibition, % at 5 µM | hit rate 20% among 96,000 | CYP2C9 Supersomes, luciferin-H conversion, luminescence | AID 777;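 active = blocking of liver enzyme CYP2C9 beyond about 50% at 5 µM, limit read from the data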
Cav32 inh: blocks human Cav3.2 T-type calcium channel; Cav3.2-expressing cells, Fluo-4 calcium fluorescence FDSS; stronger effect = lower value; O95180; B-score at 10 µM; hit rate 4% among 100,000;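 active = single-dose well whose peak fluorescence ratio is a statistical outlier from its plate by either plate-standardised score or position-corrected B-score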
* marks the source's active call; other numbers are inactive results; . = not tested or not shown.

SMILES | CYP2C9 act | CYP2C19 inh | CYP2C19 act | CYP2C9 inhib | Cav32 inh
O=C(c1cc2ccccc2oc1=O)N1CCN(c2ncccn2)CC1 | 1 | 86.9* | 0.1 | 4.3 | 0.0893
CCc1cccc(NC2c3ccccc3C(=O)N2c2cccnc2)c1 (stereo not drawn) | 0.5 | 96.6* | 0 | 53.0* | -0.297
COc1cc2nc(=S)n3[nH]c(CCn4c(C)nc5ccccc54)nc3c2cc1OC | 1 | -0.4 | 1 | 4.2 | 3.32*
CC(=O)c1c(C)nn(C(C)CC(=O)O)c1C (stereo not drawn) | . | . | . | . | 0.689
CCO[C@@H]1OC(C(=O)O)=C[C@H](c2ccc(Br)cc2)[C@H]1CCCO | . | . | . | . | 0.187
Cc1ccc(C(=O)NCc2ccco2)cc1Br | 1.3 | 70.2* | 0.3 | -31.6 | -1.71
CC1CCN(c2cc(N3CCC(C)CC3)c([N+](=O)[O-])cc2/C=C(\C#N)c2nn(-c3ccccc3)c(N)c2C#N)CC1 | 0.2 | 51.0* | 0.5 | 80.8* | -0.506
CSc1nsc(/C=C/Nc2cccc(Cl)c2)c1C#N | 0.3 | 20.0 | 0.8 | 65.4* | -0.0205
CC(C)c1ccc(OCc2ccc(C(=O)N3CCN(c4ccccn4)CC3)cc2)cc1 | 0.6 | 27.2 | 0.7 | 42.6 | -3.72
CC1CCCN(C(=O)Nc2cccc(NC(=O)N3CCCC(C)C3C)c2)C1C (stereo not drawn) | 0.6 | 19.0 | 0.8 | 36.9 | -5.78*
Cc1cc(C)cc(N(CC(=O)N2CCc3ccccc32)S(=O)(=O)c2c(C)noc2C)c1 | 0.9 | 4.7 | 1 | 11.7 | -5.46*
CCOC(=O)CN(C(=O)CSc1nnc2c(n1)[nH]c1ccccc12)c1ccccc1 | 0.6 | 81.4* | 0.2 | 44.9 | 0.102
Cc1sc(Nc2ccc([N+](=O)[O-])cc2)nc1-c1c(C)n(C)n(-c2ccccc2)c1=O | 0.8 | 39.1 | 0.6 | 21.6 | -1.45
CC1(C)Cc2c(C#N)c(OCC(=O)c3ccc(Cl)cc3)nc(-c3ccco3)c2CO1 | 0.8 | 59.4* | 0.4 | 18.1 | .
COc1ccc2c(c1)c1nc(SCC(C)C)n(CCO)c(=O)c1n2C | 0.7 | 17.0 | 0.8 | 33.4 | -0.464
COc1ccc(C)cc1S(=O)(=O)N(CC(=O)O)c1ccc(F)cc1 | 0.7 | -0.1 | 1 | 27.6 | .
CCOC(=O)C(C(=O)OCC)C(C)C#CCN1CCCCC1 (stereo not drawn) | 1.2 | 28.5 | 0.7 | -21.7 | 1.47
COC(=O)c1ccc(N2CCN(CC(=O)c3ccc(-c4ccccc4)cc3)CC2)c([N+](=O)[O-])c1 | 0.5 | 39.4 | 0.6 | 50.2* | .
CCCn1cc(SCC(=O)NCC2CCCO2)c2ccccc21 (stereo not drawn) | 1.5 | 38.8 | 0.6 | -52.0 | 0.0287
CCSc1nnc(NC(=O)CSc2ncccn2)s1 | 1 | 7.6 | 0.9 | -2.3 | 0.299
CC(C)Oc1ccc(C(=O)NCc2ccco2)cc1 | 0.9 | 70.2* | 0.3 | 12.0 | -0.22
CN(CC(=O)NCc1cccs1)S(=O)(=O)c1cccc2cccnc12 | 2.4* | 22.2 | 0.8 | -138.4 | -0.0598
COC(=O)/C(=C/Nc1cccc2ccccc12)[N+](=O)[O-] | 0.9 | 55.2* | 0.4 | 13.2 | -1.17
O=C(CN1C(=O)C2C3c4ccccc4C(c4ccccc43)C2C1=O)N1CCOCC1 (stereo not drawn) | 1 | 3.6 | 1 | -0.9 | 0.138
COc1ccc(N2CCCn3c2nc2c3c(=O)n(Cc3ccc(F)cc3)c(=O)n2C)c(OC)c1 | 1.1 | 1.4 | 1 | -7.9 | .
SMILES | CYP2C9 act | CYP2C19 inh | CYP2C19 act | CYP2C9 inhib | Cav32 inh
CCCCc1nnc(NC(=O)C(C)Sc2nc(N)cc(=O)[nH]2)s1 (stereo not drawn) | 0.7 | 6.3 | 0.9 | 28.5 | 0.934
COc1ccc(OCC(=O)Nc2cccc3cccnc23)cc1 | 1.4 | 96.8* | 0 | -40.5 | -1.25
Cc1cc(C)n2cc(CSc3nnnn3-c3ccccc3)nc2n1 | 1.2 | 3.5 | 1 | -20.4 | -0.206
O=C1c2cccnc2C(=O)N1Cc1ccc(F)cc1 | 1 | 18.3 | 0.8 | 3.4 | 0.0885
COc1cccc(CNC(=O)C2CCCN(S(=O)(=O)c3c(C)[nH]c(=O)[nH]c3=O)C2)c1 (stereo not drawn) | 1 | -2.6 | 1 | 2.5 | 0.02
Nc1cc(Cl)ccc1C(=O)OCC(=O)NC1CCS(=O)(=O)C1 (stereo not drawn) | 1.1 | 24.4 | 0.8 | -9.2 | -0.00779
CC(C)Cn1c(-c2csc3ccccc23)n[nH]c1=S | 0.7 | 77.6* | 0.2 | 33.5 | .
Cc1nn(-c2ccc(F)cc2)c(Cl)c1/C=C(\CC(=O)O)c1nc2ccccc2s1 | 0.8 | -12.1 | 1.1 | 17.3 | -1.9
Cc1cccc(C)c1N1C(=O)c2ccccc2C1=O | 0.8 | 54.3* | 0.5 | 15.0 | 0.64
Cc1c(-c2ccccc2)sc(N)c1C(=O)N1CCOCC1 | 0.1 | 88.4* | 0.1 | 86.5* | 0.35
Cc1cccc(-n2c(Cc3cc(=O)[nH]c(=O)[nH]3)nnc2SCC(=O)N2CCCCC2)c1 | 1 | -14.2 | 1.1 | -4.0 | .
CC(=O)c1ccc(NC(=O)C2CCCN2S(=O)(=O)c2ccc(C)cc2)cc1 (stereo not drawn) | 0.6 | 43.6 | 0.6 | 35.3 | 2.89
CCCNC(=O)C(=O)c1cccn1-c1ccsc1C(=O)OC | 0.9 | 26.9 | 0.7 | 7.6 | 0.537
COc1ccc(-c2nnc(CSc3nc4ccccc4c(=O)n3C)o2)cc1OC | 0.1 | 80.2* | 0.2 | 86.3* | -0.0871
Cc1cc(C)n(C(=O)CCCC(=O)n2nc(C)cc2C)n1 | 1.2 | 18.2 | 0.8 | -20.1 | -1.38
COc1ccc(C(=O)N2CCN(S(=O)(=O)N3CCOCC3)CC2)cc1OC | 1.1 | -9.5 | 1.1 | -14.1 | -0.948
CC(C)C1NC(=S)N(Cc2ccccc2)C1=O (stereo not drawn) | 0.9 | 58.5* | 0.4 | 13.7 | 0.461
C=C(C)C1Cc2c(C)nn(-c3nc(C)cc(C)n3)c2C1 (stereo not drawn) | 1 | -12.7 | 1.1 | 0.9 | -1.43
CCOC(=O)C[n+]1c(C)ccc2c1CCC2 | . | . | . | . | 0.383
O=C(c1cc2nc(-c3ccccc3)cc(-c3ccccc3)n2n1)N1CCN(C(=O)c2ccco2)CC1 | 0.6 | 38.4 | 0.6 | 41.8 | -0.173
CCOc1ccccc1-c1ccc(C(=O)NCc2ccccc2)o1 | . | . | . | . | -1.64
COc1cc(CNC(=O)c2ccc3c(c2)S(=O)(=O)c2ccccc2C3=O)cc(OC)c1 | . | . | . | . | 1.2
CCC(C)(C)NC(=O)CN(C(=O)CCC(=O)Nc1ccccn1)c1ccc(F)c(Cl)c1 | 0.3 | 84.9* | 0.2 | 74.9* | -2.01
COc1nc(N/N=C/c2cc3c(cc2Br)OCO3)nc(N2CCOCC2)n1 | 0.2 | 34.7 | 0.7 | 77.4* | 0.818
CCOC(=O)c1ccc(NC(=O)Nc2ccc3c4c(cccc24)C(=O)N3CC)cc1 | 1 | 3.1 | 1 | -3.6 | 0.294
CCc1nnc(NC(=O)CCC(=O)N2CCN(CCOc3ccc(C)cc3)CC2)s1 | 0.7 | 17.0 | 0.8 | 29.4 | 0.948
CCN1C(=O)N[C@H](c2ccc(Br)cc2)C(C(C)=O)=C1C | . | . | . | . | 0.465
O=C(CCc1ccccc1)Nc1ccncc1 | 0.2 | 85.8* | 0.1 | 83.4* | -0.0364
O=C(Nc1ccc2ccccc2c1)c1cccnc1 | 0.9 | 17.0 | 0.8 | 7.7 | 0.881
